Measurements as given in a collection of fitness landscapes (doi:10.1016/j.celrep.2020.107928).
In all, about 81,000 sequences were measured (“one-hybrid fitness for binding parS DNA”: median about -0.17, highest 2% from about 0.51 on). The full list was thinned out, with the highest values kept by preference.

B1: Caulobacter ParB omega fusion; a variant is named by its letters at X, in order, B8GW30 (parent)
chain: MESVVVGEPGMSEGRRGLGRGLSALLGEVDAAPAQAPGEQLGGSREAPIEILQRNPDQPRRTFREEDLEDLSNSIREKGVLQPILVRPSPDTAGEYQIVAGERAWRAAQRAGLKTVPIMVRELDDLAVLEIGIIENVQRADLNVLEEALSYKVLMEKFERTQENIAQTIGKSXSHVANXMRLLXLPDEVQSYLVSGELTAXHARAIAAAADPVALAKQIIEGGLSVRETEALARKAPNLSAGKSKGGRPPRVKDTDTQALESDLSSVLGLDVSIDHRGSTGTLTITYATLEQLDDLCNRLTRGI

Variants of: B1
Test: one-hybrid fitness for binding parS DNA (scaled: cognate 1, non-cognate 0); higher = stronger binding
Conditions: with parS DNA site
In short: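 The reporter was HIS3, with the binding site 19 bp from the promoter, in E. coli USO used for bacterial one-hybrid selection of Caulobacter ParB libraries with four specificity codons randomised. Growth was on M9 lacking histidine, with 0.1 mM IPTG and 5 mM 3-AT, for 48 hours at 37°C. Illumina sequencing covered plasmids before and after selection; three replicate libraries were pooled and variants with under 10 reads dropped. A fitness score is the log change in variant-to-wild-type read ratio, rescaled to the cognate and non-cognate references.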

| Variant | one-hybrid fitness for binding parS DNA |
| --- | --- |
| PLPS | ≤ 0.2 |
| QYNK | ≤ 0.2 |
| EHAS | ≤ 0.2 |
| VMVC | ≤ 0.2 |
| RHYV | ≤ 0.2 |
| SIFD | ≤ 0.2 |
| LPVS | ≤ 0.2 |
| RAMD | ≤ 0.2 |
| RFMH | ≤ 0.2 |
| RTMS | 0.981 |
| RTMH | ≤ 0.2 |
| RTMD | ≤ 0.2 |
| RFMS | 0.983 |
| RAMS | 1.02 |
| RFMP | ≤ 0.2 |
| RAMH | ≤ 0.2 |
| TRVI | ≤ 0.2 |
| NMKR | ≤ 0.2 |
| LWSA | ≤ 0.2 |
| HELA | ≤ 0.2 |
| TPTY | ≤ 0.2 |
| TLRR | ≤ 0.2 |

| Variant | one-hybrid fitness for binding parS DNA |
| --- | --- |
| NTVA | ≤ 0.2 |
| DTKA | ≤ 0.2 |
| RTKA | 0.808 |
| NTKA | ≤ 0.2 |
| RTVA | 0.566 |
| WIMN | ≤ 0.2 |
| RIYI | ≤ 0.2 |
| TADM | ≤ 0.2 |
| QLFQ | ≤ 0.2 |
| KDMG | ≤ 0.2 |
| RKFQ | ≤ 0.2 |
| RKFK | ≤ 0.2 |
| RKAH | ≤ 0.2 |
| RKAN | 0.343 |
| RKFG | 0.946 |
| RKAG | 0.959 |
| VRYQ | ≤ 0.2 |
| SMCS | ≤ 0.2 |
| TFRT | ≤ 0.2 |
| GREF | ≤ 0.2 |
| GPDK | ≤ 0.2 |
| TATR | ≤ 0.2 |

| Variant | one-hybrid fitness for binding parS DNA |
| --- | --- |
| RFAG | 0.941 |
| NFAG | ≤ 0.2 |
| KFFG | ≤ 0.2 |
| DFAG | ≤ 0.2 |
| RFFG | 0.776 |
| NFFG | ≤ 0.2 |
| SCLF | ≤ 0.2 |
| FALR | ≤ 0.2 |
| IHMV | ≤ 0.2 |
| LILG | ≤ 0.2 |
| TTYT | ≤ 0.2 |
| KWSC | ≤ 0.2 |
| LCWL | ≤ 0.2 |
| RPLC | ≤ 0.2 |
| RSLC | 0.939 |
| RCLC | 1.02 |
| RSLK | ≤ 0.2 |
| RDLC | ≤ 0.2 |
| RELC | ≤ 0.2 |
| QCAL | ≤ 0.2 |
| RIIL | ≤ 0.2 |
| MQLE | ≤ 0.2 |

| Variant | one-hybrid fitness for binding parS DNA |
| --- | --- |
| WYDG | ≤ 0.2 |
| REFC | ≤ 0.2 |
| RCFC | 1.03 |
| RSFC | 0.892 |
| RSFM | 0.292 |
| RDFC | ≤ 0.2 |
| RPFC | ≤ 0.2 |
| DKNG | ≤ 0.2 |
| YTIY | ≤ 0.2 |
| SSYC | ≤ 0.2 |
| RIKT | 0.772 |
| RIVH | ≤ 0.2 |
| RIKF | 0.303 |
| RIKM | 0.325 |
| RIVT | 0.788 |
| RIVN | 0.407 |
| RAAR | ≤ 0.2 |
| RAFC | 0.925 |
| RAAC | 0.98 |
| RAFF | 0.249 |
| RAFM | 0.331 |
| RAAY | 0.478 |
